Test results: PubChem BioAssay (Tox21)
Records with an inconclusive call do not appear. The source made the active and inactive calls. Calls follow the shape of the dose curve; as a rule, active = well fitted cell-killing curve with a large enough effect in the repeat runs; inconclusive = weak or mixed curves; inactive = flat fitted curve, though single readings scatter.

test: qHTS RealTime-Glo MT Cell Viability Assay in HepG2 cells - 32 hour (AID 1224877); conditions: RealTime-Glo luminescence; series mostly up to 76.8 µM; activity change, negative = cytotoxic: at the top concentration; also: nearly all actives have a fitted effect of over 55% in size
From the text: U.S. Tox21 Program National Center for Advancing Translational Sciences [NCATS] NIH Chemical Genomics Center [NCGC] U.S. Environmental Protection Agency [EPA] National Institutes of Environmental Health Sciences [NIEHS] National Toxicology Program [NTP] U.S. Food and Drug Administration [FDA] Tox21 Assay Overview: Measure of cell viability is critical in the cell-base assay. Analysis of cell viability is necessary for the characterization of cell responses to cytotoxic drugs and environmental stress. A RealTime-Glo MT Cell Viability Assay to monitor cell viability in real time of continues cell culture during 40 hours of compound treatment was used to screen Tox21 10K library compounds in HepG2 cells. The RealTime-Glo MT Cell Viability Assay is a nonlytic, homogeneous, bioluminescent method to measure cell viability in real time using a simple, plate-based method. The assay involves adding NanoLuc luciferase and a cell-permeant prosubstrate to cells in culture. Viable cells reduce the proprietary prosubstrate to generate a substrate for NanoLuc luciferase. This substrate diffuses from cells into the surrounding culture medium, where it is rapidly used by the NanoLuc Enzyme to produce a luminescent signal. The signal correlates with the number of viable cells, making the assay well suited for cytotoxicity studies.
Tox21 Assay Protocol Summary: The mixture of HepG2 cell suspension and reagents were dispensed at 600cells/6 ul/well in 1536-well tissue culture treated black solid bottom plates using a Multidrop dispenser. After the assay plates were incubated at a 37 C/5% CO2 incubator for 5 hours, 23 nL of compounds dissolved in DMSO, positive and negative controls was transferred to the assay plate by a pintool work station. The plates were incubated at 37 C for 40 hours. The luminescence intensity were measured at 0h, 8h, 16h, 24h, 32h and 40h time points using ViewLux plate reader during compound treatment.
% is scaled to controls: 0 for no effect and ±100 for the full control effect.

SMILES	activity change, negative = cytotoxic
O=P(O)(O)C(O)(Cc1cccnc1)P(=O)(O)O	1.39% [at 35.3 µM] (inactive)
CCCCCCCCC1CO1 (stereo not given)	-1.57% (inactive)
C[C@@H]1CCC[C@H](C)N1CCCC(O)(c1ccccc1)c1ccccn1 (stereo not given in full)	0.979% [at 35.3 µM] (inactive)
O=CN1CCCCC1	2.24% (inactive)
O=S(=O)(O)c1ccc(Cl)cc1	1.46% (inactive)
C=CCN1CCc2nc(N)sc2CC1	0.69% [at 35.3 µM] (inactive)
CNC(=O)c1c(I)c(NC(C)=O)c(I)c(C(=O)O)c1I	-0.247% [at 35.3 µM] (inactive)
CCC(C)c1nccnc1OC (stereo not given)	0.192% (inactive)
C[C@]12C=CC(=O)C=C1[C@@H](F)C[C@@H]1[C@@H]2[C@@H](O)C[C@@]2(C)[C@H]1CC[C@]2(O)C(=O)CO	-0.427% [at 35.3 µM] (inactive)
CC(C)C(=O)Nc1cccc(C2CN3CCSC3=N2)c1 (stereo not given)	0.521% [at 35.3 µM] (inactive)
CC(C)(O)CCCC1=CCC(C=O)CC1 (stereo not given)	0.0576% (inactive)
CC(=O)Nc1ccc(OCCOCCOc2ccc(NC(C)=O)cc2)cc1	3.7% [at 35.3 µM] (inactive)
CC(C)(C)C(=O)NCCCC(=O)O	-0.356% [at 35.3 µM] (inactive)
CCCC(=O)CC	-0.458% (inactive)
NC[C@H]1O[C@H](O[C@H]2[C@H](O)[C@@H](O[C@H]3O[C@H](CO)[C@@H](O)[C@H](N)[C@H]3O)[C@H](N)C[C@@H]2N)[C@H](N)[C@@H](O)[C@@H]1O	3.63% [at 15.8 µM] (inactive)
CCCCc1ccc(Cl)cc1	0.684% (inactive)
CCOC(=O)[C@H](CCc1ccccc1)N[C@H]1CS[C@H](c2cccs2)CN(CC(=O)O)C1=O	1.25% [at 35.3 µM] (inactive)
Cc1nc2ccc(Cl)cc2[nH]1	1.64% (inactive)
COc1ccccc1N1CCN(CC(O)COc2cc(OC)c(OC)c(OC)c2)CC1 (stereo not given)	2.2% [at 35.3 µM] (inactive)
CCCCCCC(O)CO (stereo not given)	0.563% (inactive)

SMILES	activity change, negative = cytotoxic
C=CC(=O)OCCOCCOCC	0.0983% (inactive)
COCc1nnc(-c2ccc[n+]([O-])c2)n1-c1c(Cl)c(Cl)cc2[nH]c(=O)c(=O)[nH]c12	3.29% (inactive)
CCCCNCC	-2.37% (inactive)
CCCCCCCCCCCC(C)=O	1.17% (inactive)
CN1C(CCl)Nc2cc(Cl)c(S(N)(=O)=O)cc2S1(=O)=O (stereo not given)	0.44% [at 35.3 µM] (inactive)
Cc1nnc(C(=O)NC(C)(C)c2nc(C(=O)NCc3ccc(F)cc3)c(O)c(=O)n2C)o1	-3.42% [at 35.3 µM] (inactive)
CC(C)OC(=O)C(C(=O)OC(C)C)=C1SC=CS1	-10.8% [at 35.3 µM] (inactive)
CCCCCCCCCCCCCCCCN(C)C	-0.525% [at 6.97 µM] (inactive)
CC(C)(Sc1cc(C(C)(C)C)c(O)c(C(C)(C)C)c1)Sc1cc(C(C)(C)C)c(O)c(C(C)(C)C)c1	-16.7% [at 35.3 µM] (inactive)
O=C[C@@H](O)[C@H](O)[C@H](O)CO	3.33% (inactive)
CC(C)C(C)C	-0.848% (inactive)
C=CCN(CC=C)CC=C	1.65% (inactive)
c1cc2ccc3ccc4ccc5cccc6c(c1)c2c3c4c56	-3.43% [at 2.72 µM] (inactive)
CC(C)C[P+](C)(CC(C)C)CC(C)C	-0.795% (inactive)
Cc1cccc(N)n1	-0.162% (inactive)
O=C(O)CCC(=O)Nc1ccc(S(=O)(=O)Nc2nccs2)cc1	4.06% [at 35.3 µM] (inactive)
CCCCCCCCS(=O)(=O)O	-2.76% (inactive)
CCN1CCN(C(=O)N[C@@H](C(=O)N[C@@H]2C(=O)N3C(C(=O)O)=C(CSc4nnnn4C)CS[C@H]23)c2ccc(O)cc2)C(=O)C1=O	0.52% [at 35.3 µM] (inactive)
COc1cc(OC)cc(OC)c1	1.21% [at 35.3 µM] (inactive)
N#Cc1cc(NC(=O)C(=O)O)c(Cl)c(NC(=O)C(=O)O)c1	0.745% [at 35.3 µM] (inactive)
